Drawing on ChEMBL document CHEMBL3433997, “St. Jude Leishmania screening dataset” (2016), this text covers inhibition for 36 molecules.

What all share (assay type): functional
Assay [1] concerns the target Solute carrier family 2, facilitated glucose transporter member 1 (Homo sapiens) (UniProt P11166). Nature of the assay: ST_JUDE_LEISH: Cytotoxicity at 2uM final concentration against transgenic Leishmania Mexicana promastigotes LmGLUT1 that are glucose transport deficient and complemented with the human glucose transporter GLUT1. Activity is measured by DNA content using SYBR green in vitro.

The target in assay [2] is Hexose transporter 1 (Plasmodium falciparum) (UniProt O97467). Nature of the assay: ST_JUDE_LEISH: Cytotoxicity at 2uM final concentration against transgenic Leishmania Mexicana promastigotes LmPfHT that are glucose transport deficient and complemented with the Plasmodium falciparum hexose transporter. Activity is measured by DNA content using SYBR green in vitro.
In assay [3] the target is Glucose transporter (Leishmania mexicana) (UniProt O61059). Nature of the assay: ST_JUDE_LEISH: Cytotoxicity at 2uM final concentration against transgenic Leishmania Mexicana promastigotes LmGT2 that are glucose transport deficient and complemented with the L. Mexicana glucose transporter 2. Activity is measured by DNA content using SYBR green in vitro.

Solute carrier family 2, facilitated glucose transporter member 1 (Homo sapiens), sequence (P11166 whole entry): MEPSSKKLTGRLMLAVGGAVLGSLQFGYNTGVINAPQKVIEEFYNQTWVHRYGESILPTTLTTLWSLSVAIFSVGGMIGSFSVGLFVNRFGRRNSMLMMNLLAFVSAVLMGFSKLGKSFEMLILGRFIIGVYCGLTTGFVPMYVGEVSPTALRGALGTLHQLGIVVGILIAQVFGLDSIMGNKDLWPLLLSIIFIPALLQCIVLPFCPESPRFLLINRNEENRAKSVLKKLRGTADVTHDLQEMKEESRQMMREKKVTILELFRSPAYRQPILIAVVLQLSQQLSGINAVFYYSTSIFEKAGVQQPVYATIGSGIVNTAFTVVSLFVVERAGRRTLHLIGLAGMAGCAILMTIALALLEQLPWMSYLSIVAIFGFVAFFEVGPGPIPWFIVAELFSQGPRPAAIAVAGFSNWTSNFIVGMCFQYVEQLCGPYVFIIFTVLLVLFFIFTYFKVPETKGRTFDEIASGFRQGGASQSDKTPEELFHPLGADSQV

Regarding `Cc1ccc(C(=O)N2CCN(Cc3nccs3)CC2)cc1`, the inhibition in assay [1] was 1.23%; in assay [2] it was -0.14%; in assay [3], -0.27%.
With `Cc1cnc(Nc2cccnc2)nc1Nc1ccccc1C(=O)NC(C)C`, the inhibition came out at 1.01% in assay [1], 1.12% in assay [2] and 2.25% in assay [3].
`COc1ccc2nccc([C@@H](O)CN3CCC(NC(=O)c4ccc5nc(-n6cccc6)sc5c4)CC3)c2c1`: the inhibition in assay [1] is 6.02%; in assay [2], 5.93%; in assay [3] it was 4.22%.
For `C#CCCC(=O)Nc1cccc(-c2cccc(-c3nc4cc(C(F)(F)F)ccc4[nH]3)c2)c1`, the inhibition was -2.22% in assay [1], 1.99% in assay [2] and 1.42% in assay [3].
As for `Cc1sc2ncnc(Sc3nnc(N)s3)c2c1C`, the figures for the inhibition in assay [1], in assay [2] and in assay [3] were 2.03%, 3.89% and 1.09%, respectively.
As to `COc1ccc(NC(=O)c2cccc(Br)c2)cc1N1CCN(CCCCCCCN2CCN(c3cc(NC(=O)c4cccc(Br)c4)ccc3OC)CC2)CC1`, the inhibition in assay [1] came to 3.47%; in assay [2], 2.27%; in assay [3] it was 0.78%.
Turning to `COc1ccc(Cn2ccc3c4c(N)nc(N)nc4ccc32)cc1`, the figures for the inhibition in assay [1], in assay [2] and in assay [3] were 97.9%, 89.3% and 90.1%, respectively.
Consider `O=C1C(=Cc2c(O)ccc3ccccc23)SC(=NCc2ccccc2)N1Cc1ccccc1`, for which the figures for the inhibition in assay [1], in assay [2] and in assay [3] were 3.93%, 2.01% and 3.38%, respectively.
Regarding `Nc1nccc2ccc(-c3cccc4ncccc34)cc12`, the inhibition in assay [1] was determined as 1.74%; in assay [2] it was 0.04%; in assay [3], 1.15%.
In the same order, the values of `Cc1nc2c(-n3cc(Cn4ccnc4)c4ccccc43)ncnc2n1-c1ccc(Cl)cc1Cl` are 0.32%, 0.41% and -1%.
For `CCOc1cc2ncnc(Nc3ccc(OCc4c(Cl)cccc4Cl)c(OC)c3)c2cc1OCC`, the inhibition in assay [1] came to 4.01%; in assay [2] it was 4.16%; in assay [3] it was 3.54%.
On to `COc1cccc(OC)c1CN1CCC(N(C)CCCCCCCCN2CCC(OC(=O)Nc3ccccc3-c3ccccc3)CC2)CC1`, for which the figures for the inhibition in assay [1], in assay [2] and in assay [3] were 105%, 108% and 74.3%, respectively.
As to `NC1CCN(c2nc(NCCc3ccc(O)cc3)nc(NCc3ccccc3-c3ccccc3)n2)CC1`, the results for the inhibition in assay [1], in assay [2] and in assay [3] were -0.15%, 0.54% and 0.38%, respectively.
`Cc1ccccc1C1CCN(C2CCC(NC(=O)c3ccc(-c4cc(C(F)(F)F)nn4C)s3)CC2)CC1` (stereo not drawn): the inhibition in assay [1] was 10.8%; in assay [2], 9.92%; in assay [3], 9.51%.
`COc1cc(OC)nc(-c2cccc(NC(=O)c3ccc4c(=O)n(CCN5CCCCC5)cnc4c3)c2)n1`: the inhibition was 11.9% in assay [1], 9.45% in assay [2] and 7.35% in assay [3].
With `CC(C)CC(NC(=O)c1cc2ccccc2s1)C(=O)N1CCCCCC1c1ccc(C(C)(C)C)cc1` (stereo not drawn), the values for the inhibition in assay [1], in assay [2] and in assay [3] were -2.77%, -0.83% and -0.81%, respectively.
Regarding `CC(C)Sc1nc2c(c(=O)n1CCc1ccccc1)C1(CCCCC1)Cc1ccccc1-2`, the inhibition is -1.26% in assay [1], -1.14% in assay [2] and -0.83% in assay [3].
With `Cc1csc(-c2nc(NCc3cccnc3)ncc2-c2ccsc2)n1`, the results for the inhibition in assay [1], in assay [2] and in assay [3] were 2.02%, 2.53% and 3.04%, respectively.
As to `CN(C)c1c(CNCCCCCCNCc2ccc3ccccc3c2N(C)C)ccc2ccccc12`, the figures for the inhibition in assay [1], in assay [2] and in assay [3] were 8.79%, 8.66% and 7.38%, respectively.
Turning to `Cc1ccc(-c2ccn(Cc3ccc(OCc4ccccc4)cc3)n2)cn1.Cc1ccc(-c2ccnn2Cc2ccc(OCc3ccccc3)cc2)cn1`, the figures for the inhibition in assay [1], in assay [2] and in assay [3] were 0.13%, 0.76% and 0.25%, respectively.
`CCN1C(=O)C(=NN=C(S)N2CCCC2)c2ccccc21`: the inhibition in assay [1] is -0.3%; in assay [2], -1.51%; in assay [3] it was -3.35%.
Turning to `Oc1ccc(-c2cc(-c3ccc(O)cc3)nc(-c3ccccc3)n2)cc1`, the inhibition was found to be 2.51% in assay [1], 1.53% in assay [2] and 0.82% in assay [3].
The matching figures for `Cc1cc(N2CCCCC2)nc2ccc(NC(=O)c3cc(=O)c4ccccc4o3)cc12`: 5.94%, 7.2% and 0.66%.
In the case of `COc1ccc2nccc([C@@H](O)CN3CCC(NCc4cnc5c(c4)NC(=O)CS5)CC3)c2c1`, the inhibition in assay [1] is 2.7%; in assay [2] it was 4.54%; in assay [3] it was 1.2%.
As to `N#Cc1cccc(Nc2nccc(NCC(O)c3ccccc3C(F)(F)F)n2)c1` (stereo not drawn), the inhibition is 9.64% in assay [1], 7.25% in assay [2] and 3.83% in assay [3].
As for `NS(=O)(=O)Cc1cccc(-c2ccnc3ccc(-c4cccc(S(N)(=O)=O)c4)cc23)c1`, the inhibition was 3.2% in assay [1], 0.84% in assay [2] and 1.72% in assay [3].
In the same order, the values of `COc1cc2cc(-c3nc4ccccc4[nH]3)c(N)nc2cc1OC` are 84%, 91.3% and 67.3%.
For the molecule `COc1ccc(-c2nonc2NC(=O)c2ccc(OC(C)C)cc2)cc1OC`, the inhibition in assay [1] came to 0.75%; in assay [2], 3.06%; in assay [3], 3.04%.
As for `Nc1ncc(-c2ccc3nccc(-c4ccncc4)c3c2)cc1S(=O)(=O)N1CCCCC1`, the inhibition in assay [1] is 12.9%; in assay [2] it was 11.3%; in assay [3], 7.55%.
For `CC1=C(C(=O)Nc2cc3cn[nH]c3cc2F)C(c2cccc(NS(C)(=O)=O)c2)CC(=O)N1` (stereo not drawn), the inhibition amounted to 2.54% in assay [1], 1.97% in assay [2] and 2.34% in assay [3].
Regarding `Cc1cc(C)cc(NC(=S)NCCCCN2CCN(c3cccc(Cl)c3)CC2)c1`, the inhibition was -0.5% in assay [1], -1.31% in assay [2] and -4.65% in assay [3].
Turning to `Cc1cccc2nc(-c3ccc(-c4cccc(CNCc5ccc(CN)cc5)c4)s3)[nH]c12`, the inhibition in assay [1] is 3.9%; in assay [2], 3.91%; in assay [3] it was 4.55%.
The matching figures for `CCCOc1cc(O)c(-c2[nH]nc(C)c2Oc2ccccc2)cc1CC`: 1.25%, -0.1% and -1%.
As to `COc1ccc(C(=O)O)cc1OCc1ccccc1`, the figures for the inhibition in assay [1], in assay [2] and in assay [3] were 0.41%, -0.29% and 0.75%, respectively.
On to `CN(C)Cc1ccc(-c2cc3c(-c4ccc(CN(C)C)cc4)ccnc3[nH]2)cc1`, for which the inhibition turned out to be 5.17% in assay [1], 12.8% in assay [2] and 2.4% in assay [3].
The matching figures for `CCC(C)NC(=O)Cn1c2ncccc2c(=O)n1-c1ccc(C)cc1` (stereo not drawn): 5.25%, 4.88% and 0.04%.

In general, inhibition refers to the relative decrease from the control value, in per cent.
